In general, inhibition refers to the drop in the measured response relative to a control, in per cent.

Some of the results follow. Unmarked numbers belong to inactive results. The source made the active and inactive calls.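 How the source made its calls: active means inhibition of the enzyme GSTO1 above about 75% (limit read from the data); inactive means inhibition below that limit.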

Experimental findings from PubChem BioAssay AID463110 (The Scripps Research Institute Molecular Screening Center, 2010) are described below.

For the assay, the target named is Glutathione S-transferase omega-1 (Homo sapiens) (UniProt P78417). As to the kind of experiment: inhibitors of purified human GSTO1, late-stage follow-up, biochemical, gel ABPP, SE-Rh probe, percent inhibition (AID 463110). The conditions noted are these: recombinant GSTO1, gel ABPP SE-Rh probe fluorescence; at 1 µM; active compounds read high.
Glutathione S-transferase omega-1 (Homo sapiens), sequence (P78417 whole entry, looked up): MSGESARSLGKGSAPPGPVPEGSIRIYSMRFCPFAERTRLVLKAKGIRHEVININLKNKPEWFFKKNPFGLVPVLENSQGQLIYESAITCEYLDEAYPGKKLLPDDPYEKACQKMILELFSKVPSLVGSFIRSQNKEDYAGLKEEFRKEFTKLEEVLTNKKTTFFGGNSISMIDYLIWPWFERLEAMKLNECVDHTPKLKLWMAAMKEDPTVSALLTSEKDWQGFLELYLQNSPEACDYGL
As to `O=C(c1[nH]ncc1-c1ccc(Cl)cc1)C1CO1` (stereo not given), the inhibition is 29%.
With `CCC1(CC)Cc2ccccc2-c2nc(CCl)[nH]c(=O)c21` the figure was 79% (active); with `O=c1cc(CCl)nc2scc(-c3ccccc3)n12`, 82% (active).
As to `Cc1ccc(N(Cc2cc(=O)[nH]c3ccccc23)C(=O)CCl)cc1`, the inhibition is 36%.
For the molecule `COc1ccc(C(C(=O)NC2CCCCC2)N(C(=O)CCl)c2ccccc2Cl)cc1` (stereo not given), the inhibition is 23%.
